Results on 25 compounds are retold here after PubChem BioAssay (NCATS).

For assay [1], the target named is Arylsulfatase A (Homo sapiens) (UniProt P15289). Nature of the assay: qHTS screen for enhancers of Arylsulfatase A (ASA1): LOPAC Validation Assay (AID 720538). Also: potency is read from the fitted curve at half-maximal effect. Summed up: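 First, ASA-I179S fibroblasts from an MLD patient adhered for 6 hrs. Next, compounds were added for 48h. Then pNCS substrate (0.5mM final) with lysis buffer reacted 14h at room temperature before NaOH stop and fluorescence measurement.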
A general note: Quantitative high-throughput screening tests each substance at several concentrations.

Assay [2] can be described thus: qHTS for compounds that reverse cellular toxicity of Amyloid beta (A-beta) peptide in yeast: LOPAC Validation Assay (AID 720559).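 Also: plate controls were DMSO for no effect and equimolar ferric chloride plus clioquinol rescue for full effect.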 An outline of the steps:
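Activity is expressed relative to DMSO and an equimolar ferric chloride/clioquinol mix. Compounds were pinned into medium with A-beta-expressing yeast, grown 48 hr at 30 C, then read by absorbance at 600 nm.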

The nature of assay [3]: qHTS for Activators of Parkin Expression: LOPAC Validation Assay (NLuc Reporter) (AID 720572;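 also: 0% = DMSO and 100% = positive control compound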). Summed up:
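Neuronal cells with a Parkin promoter-driven FLuc/NLuc coincidence reporter were treated 24 h at 37 C in 7-point dose response (LOPAC). NLuc luminescence read after FLuc; signals normalized to DMSO and positive control (100%).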

Assay [4] can be described thus: qHTS for Activators of Parkin Expression: LOPAC Validation Assay (FLuc Reporter) (AID 720573;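 also: 0% = DMSO and 100% = positive control compounds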). An outline of the steps:
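A neuronal cell line harbouring FLuc and NLuc reporters behind the Parkin promoter was exposed to compounds for 24 h. Firefly luciferase signal, measured after 10 min with detection reagent, was scaled to DMSO and positive-control wells.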

The target in assay [5] is T1, Hexokinase-4 (Homo sapiens) + Glucokinase regulatory protein (Homo sapiens) (UniProt P35557+Q14397). Description: qHTS assay for inhibitors of recombinant human GCK-GKRP interaction: Diaphorase-coupled assay (AID 743205). Also: potency is read from the fitted curve at half-maximal effect. An outline of the steps:
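Inhibitors of the GCK–GKRP complex relieve GKRP suppression of GCK, detected through a G6PDH–diaphorase cascade reducing resazurin. Human GST-GCK and FLAG-GKRP are used at 10 nM with 5 mM glucose and 0.4 mM ATP.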

Assay [6] concerns the target T1, Hexokinase-4 (Homo sapiens) + Glucokinase regulatory protein (Homo sapiens). Nature of the assay: qHTS assay for inhibitors of recombinant human GCK-GKRP interaction: ADP-Glo assay (AID 743206).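 Also: plate controls were DMSO plus enzyme for no effect and no enzyme for full effect.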 Summed up: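 GST-GCK and FLAG-GKRP (15 nM each in the dispensed mix, with 2 uM S6P) react with 0.4 mM ATP and 5 mM glucose (final) in Hepes pH 7.6 for 60 min at room temperature. ADP is measured by ADP-Glo luminescence.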

The target is the same in assay [7]. Nature of the assay: qHTS assay for inhibitors of recombinant human GCK-GKRP interaction: HTRF assay (AID 743207).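 Also: 0% = DMSO with GCK present and -100% = DMSO wells lacking GCK.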 Summed up: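 Steps: dispense GCK–GKRP complex (5 nM each, GST- and FLAG-tagged) with 2 uM S6P; pin in compounds; add XL665/Eu-cryptate-labelled antibodies; incubate 60 min at room temperature; read time-resolved FRET at 665 and 615 nm.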
Assay [8] in a line: qHTS assay for environmental chemicals that activate the Aryl hydrocarbon Receptor (AhR) signaling pathway (AID 651777). Also: % of control where 0% means no effect; nearly all actives have a fitted effect of over 15% in size. Particulars: 1A2-DRE human hepatoma cells, luciferase, 24 h; activation: active compounds read high. An outline of the steps:
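Stable CYP1A2 promoter/DRE-luciferase human hepatoma line treated 24 hr; One-Glo luminescence, 30 min RT.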

The nature of assay [9]: qHTS assay for small molecule agonists of the antioxidant response element (ARE) signaling pathway measured by Nrf2-dependant transcriptional activity (AID 720636; active = well fitted curve in the direction sought with a large enough effect in the repeat runs; an effect the other way counts as inactive or inconclusive;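 also: HepG2 cells with an ARE-driven luciferase reporter; % of control where 0% means no effect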). An outline of the steps: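 Reporter gene assay, HepG2 ARE-luc: 16 hr compound, 37 C, 5% CO2; read-out luciferase luminescence.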
Assay [10] is described as follows: qHTS assay for small molecule agonists of the antioxidant response element (ARE) signaling pathway measured by Nrf2-dependant transcriptional activity - cell viability counter screen (AID 720653; active = well fitted curve in the direction sought with a large enough effect in the repeat runs; an effect the other way counts as inactive or inconclusive; also: % is scaled to controls: 0 for no effect and ±100 for the full control effect). The following applies: ARE-bla HepG2 viability, CellTiter-Glo ATP luminescence, 16 h; max response: active compounds read low. Summed up: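 ARE-bla HepG2 cells treated with compounds for 16 h at 37C; this counter screen measures viability as intracellular ATP by CellTiter-Glo luminescence after 30 min at room temperature.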

Unmarked numbers belong to inactive results. Inconclusive results are not listed. The source made the active and inactive calls. Unless noted, calls follow the shape of the dose curve; as a rule, active = well fitted curve in the direction sought with a large enough effect; inconclusive = small, poorly fitted or top-dose-only effect, or another doubt; inactive = no such curve, though single readings can be large; an effect the other way counts as inactive or inconclusive.

T1 sequence (P35557 whole entry, looked up): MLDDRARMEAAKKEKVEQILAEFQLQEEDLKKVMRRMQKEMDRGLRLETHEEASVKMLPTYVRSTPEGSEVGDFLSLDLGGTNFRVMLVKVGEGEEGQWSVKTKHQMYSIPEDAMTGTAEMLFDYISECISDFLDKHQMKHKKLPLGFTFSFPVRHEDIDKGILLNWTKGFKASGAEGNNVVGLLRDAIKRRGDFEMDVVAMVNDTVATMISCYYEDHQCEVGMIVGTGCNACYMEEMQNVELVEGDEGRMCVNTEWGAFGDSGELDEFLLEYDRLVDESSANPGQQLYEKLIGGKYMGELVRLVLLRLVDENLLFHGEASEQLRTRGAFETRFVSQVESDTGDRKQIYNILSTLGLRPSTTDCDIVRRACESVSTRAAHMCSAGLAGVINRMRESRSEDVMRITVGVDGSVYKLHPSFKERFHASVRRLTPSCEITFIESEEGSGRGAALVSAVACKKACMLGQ
T1 sequence (Q14397 whole entry, looked up): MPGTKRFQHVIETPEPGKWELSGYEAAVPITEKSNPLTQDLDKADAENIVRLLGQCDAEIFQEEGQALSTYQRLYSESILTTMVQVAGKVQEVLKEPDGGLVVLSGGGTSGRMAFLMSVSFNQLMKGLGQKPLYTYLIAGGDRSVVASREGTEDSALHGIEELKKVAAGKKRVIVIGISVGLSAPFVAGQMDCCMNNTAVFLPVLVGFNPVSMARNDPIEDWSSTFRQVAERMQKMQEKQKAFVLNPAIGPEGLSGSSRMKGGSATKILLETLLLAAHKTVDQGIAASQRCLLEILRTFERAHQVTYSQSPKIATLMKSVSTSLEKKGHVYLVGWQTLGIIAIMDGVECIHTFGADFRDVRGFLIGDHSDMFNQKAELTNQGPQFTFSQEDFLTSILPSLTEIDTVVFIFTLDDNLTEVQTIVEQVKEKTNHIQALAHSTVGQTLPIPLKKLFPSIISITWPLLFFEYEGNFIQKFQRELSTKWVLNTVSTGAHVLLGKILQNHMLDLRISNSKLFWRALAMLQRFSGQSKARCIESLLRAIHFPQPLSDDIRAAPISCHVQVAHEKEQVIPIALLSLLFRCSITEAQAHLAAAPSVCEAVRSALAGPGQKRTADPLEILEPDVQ
Sequence of Arylsulfatase A (Homo sapiens) (P15289 whole entry, looked up): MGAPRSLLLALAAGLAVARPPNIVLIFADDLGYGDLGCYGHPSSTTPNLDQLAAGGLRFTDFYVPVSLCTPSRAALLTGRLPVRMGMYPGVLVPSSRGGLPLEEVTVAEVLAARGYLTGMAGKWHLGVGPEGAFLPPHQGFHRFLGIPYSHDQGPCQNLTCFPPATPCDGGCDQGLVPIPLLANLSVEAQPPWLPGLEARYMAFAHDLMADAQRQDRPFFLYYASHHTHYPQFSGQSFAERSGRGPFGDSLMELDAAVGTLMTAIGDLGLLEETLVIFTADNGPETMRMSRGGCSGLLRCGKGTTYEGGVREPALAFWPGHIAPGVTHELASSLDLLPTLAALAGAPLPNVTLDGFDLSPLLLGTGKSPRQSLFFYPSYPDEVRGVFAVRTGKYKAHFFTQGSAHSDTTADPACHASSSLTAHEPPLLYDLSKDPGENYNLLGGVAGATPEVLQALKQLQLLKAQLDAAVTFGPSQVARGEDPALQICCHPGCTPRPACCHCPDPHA

As to `COc1ccc2c(c1O)-c1cccc3c1[C@@H](C2)N(C)CC3`, the Potency entry in assay [1], in assay [3] and in assay [5] was “inactive” in each case. Also, the compound was classed as inactive in [2], in assay [4], in assay [6] and in assay [7].
Regarding `CC(C)(C)c1cc(C=C(C#N)C#N)cc(C(C)(C)C)c1O`, the Potency result in assay [1], in assay [3] and in assay [5] was “inactive” in each case. For the same compound, the call in assay [2], in assay [4], in assay [6] and in [7] was inactive.
For the compound `CCCSP(=O)(OCC)SCCC`, in assay [8], the activation was -2.38%. Also, the Potency result in assay [9] was “inactive”. The max response in assay [10] is -15.9%.
Turning to `COc1ccc2c(c1)[C@@]13CCCC[C@H]1[C@@H](C2)NCC3`, the Potency entry in assay [1], in assay [3] and in [5] was “inactive” each time. The outcome in [2], in assay [6] and in [7] was inactive.
In the case of `CCN1C[C@@]2(COC)C3[C@@H](OC)C4[C@@H]1C3([C@@H]1C[C@]3(O)[C@H](OC(=O)c5ccccc5)[C@@H]1[C@]4(OC(C)=O)[C@@H](O)[C@@H]3OC)[C@H](OC)C[C@H]2O`, the Potency result in assay [1], in assay [3] and in [5] was “inactive” throughout. The compound was classed as inactive in assay [2], in assay [4], in assay [6] and in [7].
As to `C=CCN1CC[C@]23c4c5ccc(O)c4O[C@@H]2/C(=N/N=C2\CC[C@@]4(O)C6Cc7ccc(O)c8c7[C@@]4(CCN6CC=C)[C@@H]2O8)CC[C@@]3(O)C1C5`, the Potency entry in [1], in assay [3] and in assay [5] was “inactive” each time. The compound was classed as inactive in assay [2], in [6] and in assay [7].
`NC(C(=O)O)c1cc(=O)[nH]o1` (stereo not given): the Potency entry in assay [1], in [3] and in [5] was “inactive” in each case. Moreover, the call in [2], in [4], in [6] and in [7] was inactive.
Consider `CCCN1CCc2cccc3c2[C@H]1Cc1ccc(O)c(O)c1-3`, for which the Potency result in assay [1], in assay [3] and in assay [5] was “inactive” in each case. Moreover, the outcome in [2], in assay [6] and in assay [7] was inactive.
Take `CN(C(=O)Cc1ccc(Cl)c(Cl)c1)C(CN1CCCC1)c1cccc(OCC(=O)O)c1` (stereo not given): the Potency entry in assay [1], in assay [3] and in assay [5] was “inactive” each time. For the same compound, the compound was classed as inactive in assay [2], in assay [4], in [6] and in assay [7].
Turning to `CC(C)NP(=O)(NC(C)C)OP(=O)(NC(C)C)NC(C)C`, the Potency entry in assay [1], in assay [3] and in assay [5] was “inactive” each time. The outcome in assay [2], in [6] and in assay [7] was inactive.
`CCCN(CCC)C1Cc2cc(OC)c(OC)cc2C1`: the Potency result in [1], in assay [3] and in assay [5] was “inactive” each time. The outcome in assay [2], in assay [6] and in assay [7] was inactive.
As to `O=c1c2ccccc2[se]n1-c1ccccc1`, the Potency entry in [1] and in assay [3] was “inactive” each time. Further, the compound was classed as inactive in [2], in [4], in assay [6] and in [7]. Besides, in assay [5], the Potency is 14.1 µM (active).
Regarding `CCCn1c(C)c(C(=O)c2ccc3ccccc3c2)c2ccccc21`, the Potency entry in [1], in assay [3] and in assay [5] was “inactive” throughout. Moreover, the outcome in assay [2], in assay [4], in assay [6] and in assay [7] was inactive.
Turning to `NC(Cc1ccc(N(CCCl)CCCl)cc1)C(=O)O` (stereo not given), the Potency result in [1], in assay [3] and in assay [5] was “inactive” throughout. The compound was classed as inactive in [2], in assay [4], in [6] and in assay [7].
Consider `NC(N)=NOCC[C@H](N)C(=O)O`, for which the Potency result in assay [1], in assay [3] and in [5] was “inactive” each time. In addition, the outcome in assay [2], in assay [4], in assay [6] and in assay [7] was inactive.
`COC(=O)N1CCN(C(=O)Cc2ccc(Cl)c(Cl)c2)C(CN2CCCC2)C1` (stereo not given): the Potency result in assay [1], in [3] and in assay [5] was “inactive” throughout. For the same compound, the outcome in [2], in assay [6] and in [7] was inactive.
In the case of `CC(N)Cc1c[nH]c2ccc(O)cc12` (stereo not given), the Potency in assay [1] was 9.53 µM (active). Besides, the result in assay [2], in assay [6] and in assay [7] was inactive. Moreover, the Potency entry in assay [3] and in [5] was “inactive” each time.
Consider `O=C1CC[C@@]2(O)C3Cc4ccc(O)c5c4C2(CCN3CC2CC2)[C@H]1O5` (stereo not given in full), for which the Potency in assay [1] was 0.426 µM (active). Besides, the compound was classed as inactive in assay [2], in assay [4], in assay [6] and in [7]. Moreover, the Potency result in assay [3] and in assay [5] was “inactive” in each case.
Turning to `C=CCN1CC[C@]23c4c5ccc(O)c4O[C@H]2/C(=N/NC(=O)c2ccccc2)CC[C@@]3(O)[C@H]1C5`, the Potency entry in assay [1], in [3] and in assay [5] was “inactive” throughout. Moreover, the compound was called inactive in assay [2], in assay [4], in assay [6] and in assay [7].
Take `CCCN1CCC[C@@H](c2cccc(O)c2)C1`: the Potency entry in assay [1], in assay [3] and in assay [5] was “inactive” in each case. Further, the compound was called inactive in [2], in assay [6] and in assay [7].
As to `C=CCN1CCC23c4c5ccc(O)c4O[C@H]2C(=O)CC[C@@]3(O)C1C5` (stereo not given in full), the Potency entry in assay [1], in assay [3] and in [5] was “inactive” each time. The result in assay [2], in [6] and in assay [7] was inactive.
In the case of `CCCCCCCCCCCCCC(=O)O[C@@H]1[C@@H](C)[C@@]2(O)[C@@H](C=C(CO)C[C@@]3(O)C(=O)C(C)=C[C@@H]23)C2C(C)(C)[C@@]21OC(C)=O` (stereo not given in full), the Potency result in assay [1], in assay [3] and in assay [5] was “inactive” throughout. Further, the call in assay [2], in [4], in assay [6] and in assay [7] was inactive.
In the case of `c1ccc2c(c1)[I+]c1ccccc1-2`, the Potency result in [1], in assay [3] and in [5] was “inactive” throughout. Besides, the compound was classed as inactive in assay [2], in assay [6] and in assay [7].
As to `COc1ccc(CNC(=O)/C=C/c2ccc3[nH]cc(CCN(C)C)c3c2)cc1`, the Potency entry in assay [1], in assay [3] and in assay [5] was “inactive” in each case. The compound was called inactive in assay [2], in assay [6] and in assay [7].
`CN1CC[C@@]2(C)c3cc(O)ccc3N(C)C12` (stereo not given in full): the Potency result in [1], in assay [3] and in assay [5] was “inactive” throughout. The result in assay [2], in [4], in [6] and in [7] was inactive.
